Source: PubChem (National Center for Advancing Translational Sciences (NCATS))
A selection: hits, their analogues and other compounds. The true share with any hit is near 3.7%.
Tau fluor counter: counter-screen for tau fibril formation inhibitors; tau K18 P301L Alexa594 fluorescence, heparin fibrillization; Potency, µM (titrated, usually from 57.7 µM), inactives show at the highest dose activity change, negative = decrease; 280,000 compounds, 0.93% hits; AID 1463; further: on the % scale 0 is the no-effect control and ±100 the full control effect; nearly all actives have a fitted effect of over 55% in size
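Human K18 P301L tau (15 uM unlabeled plus 0.24 uM Alexa 594-labeled, final) in 100 mM sodium acetate pH 7 was mixed with compound and 20 uM heparin and incubated 6 hr at 37 C.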
Tau fibril FP: blocks human tau fibril formation measured by polarization; P10636; AID 1468; 280,000 compounds, 0.39% hits; Potency, µM (series often up to 57.7 µM), for the others: top-dose activity, negative = inhibition, most hits filed as inhibitors; K18 P301L tau heparin fibrillization, Alexa594 FP, 6 h; further: on the % scale 0 is the no-effect control and ±100 the full control effect; nearly all actives have a fitted effect of over 55% in size
Target sequence (P10636 561-689 P618L limits assumed): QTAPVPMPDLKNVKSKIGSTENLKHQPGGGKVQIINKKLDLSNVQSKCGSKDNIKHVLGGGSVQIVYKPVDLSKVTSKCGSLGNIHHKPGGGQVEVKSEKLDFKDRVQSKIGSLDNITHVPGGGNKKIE
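Human K18 P301L fragment (15 uM unlabeled plus 0.24 uM Alexa 594-labeled) in 100 mM sodium acetate pH 7 with compound, aggregation induced by 20 uM heparin for 6 hr at 37 C. ThT (30 uM) added for 1 hr, then Alexa 594 FP read.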
HTT cytoprotect: protects HTT-Q103 PC12 cells, measured by ATP. PC12 HTT-Q103 induced, cytoprotection, ATP luminescence, 40 h. Potency, µM (doses to about 56.4 µM), without a hit: cytoprotection (ATP increase), hits mostly activators. 230,000 compounds, 0.14% hits; further: % of control where 0% means no effect; nearly all actives have a fitted effect of over 45% in size
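Readout: ATPlite luminescence (ATP level). Model: stable PC12, inducible Htt exon1 Q103-GFP. Inducer: tebufenozide, 100 nM final. Compounds: dose series. No G418 in medium.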
Tau ThT inhib: inhibitors of human tau fibril formation, thioflavin T binding | recombinant tau K18 P301L, heparin-induced fibrillization, ThT fluorescence | 270,000 compounds, 2.1% hits | AID 1460 | Potency, µM (highest dose often 57.4 µM), for inactives: at the top dose activity, negative = inhibition, usual class: inhibitors | P10636; further: on the % scale 0 is the no-effect control and ±100 the full control effect; nearly all actives have a fitted effect of over 55% in size
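ThT emission at 510 nm, taken 1 hr after adding 30 uM dye, quantifies aggregates formed when 20 uM heparin acts on human tau K18 P301L for 6 hr at 37 C.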
HttQ103 aggreg: inhibitors of mutant huntingtin aggregate formation in PC12 cells; PC12 HttQ103-GFP aggregates, Acumen cytometry, 40 h; AID 1688; Potency, µM (doses to about 46.1 µM), without a hit: at the top dose activity change, negative = inhibition, most hits filed as inhibitors; 220,000 compounds, 1.1% hits; further: on the % scale 0 is the no-effect control and ±100 the full control effect; nearly all actives have a fitted effect of over 60% in size
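Inducible Q103 Huntingtin exon 1–GFP PC12 line, 1500 cells/well in phenol red free DMEM with 5% equine and 5% calf serum. Tebufenozide 100 nM induced expression; compounds titrated; aggregates quantified by cytometry.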
* marks the source's active call; other numbers are inactive results; ? = inconclusive; nt = no result given; ! = a repeat was not active; [ ] = remark or other dose. The call rests on the fitted dose curve; in most records, active means well fitted curve in the direction sought with a large enough effect; inconclusive means small, poorly fitted or top-dose-only effect, or another doubt; inactive means no such curve, though single readings can be large; an effect the other way counts as inactive or inconclusive. Potency means the concentration at half of the fitted maximal effect.

SMILES	Tau fluor counter	Tau fibril FP	HTT cytoprotect	Tau ThT inhib	HttQ103 aggreg
COc1ccccc1N1CCN(S(=O)(=O)c2c(C)sc3ncn(CC(=O)N(C)c4ccc(C(C)C)cc4)c(=O)c23)CC1	-21.2%	6.3%	nt	-15.5%	nt
CCCc1cc(=O)[nH]c(Nc2ccc(OCC)cc2)n1	?	12.7%	nt	-3.5%	nt
COc1cccc(/C=C/C(=O)Nc2ccc(N3CCOCC3)cc2)c1OC	?	1.6%	-1.0%[10 µM]	5.62µM*	-15.7%[9.22 µM]
c1ccc(CN(CCN(Cc2ccccn2)Cc2ccccn2)Cc2ccccn2)nc1	-15.0%	-13.7%	nt	?	nt
COc1cc(CNC(C)(C)CO)cc(Br)c1OCc1ccccc1	4.4%	3.1%	-4.4%[10 µM]	-1.7%	-1.4%
CCOc1ccccc1NC(=O)CCC(=O)Nc1ccc2nc(N3CCN(C)CC3)cc(C)c2c1	-26.0%	9.5%	-7.3%	?	6.0%
c1ccc(-n2cnc3ccccc32)cc1	2.8%	1.6%	-21.5%	-1.4%	?
Nc1ccccc1Nc1ccccc1	-28.7%	1.5%	29.3%	?	-25.9%
O=S(=O)(NCc1ccccc1)c1ccc(Cl)cc1	-9.3%	4.3%	-38.0%	-11.5%	4.7%[1.84 µM]
CCOC(=O)c1ccc(NC(=O)c2cn(-c3ccccc3)nc2-c2ccc(OC)c(OC)c2)cc1	?	10µM*	nt	?	nt
C/C(=C\c1ccco1)C1C(C#N)=C(N)Oc2n[nH]c(-c3ccc(C)cc3)c21 (stereo unspecified)	?	-10.0%	3.55µM*	-14.5%	27.0%
O=C(CCl)Nc1nc(-c2ccco2)c(-c2ccco2)s1	12.6µM*[quencher]	-5.6%	-13.3%[10 µM]	?	6.8%
O=C1CS/C(=N/N=C/c2c[nH]c3ccccc23)N1	-5.5%	0.8%	-16.2%[10 µM]	nt	12.4%[9.22 µM]
N#Cc1c2ccc(O)cc2n2ccccc12	?	13.0%	-24.1%	-11.7%	10µM*
CCOC(=O)c1ccc(Nc2nc(C(=O)OCC)nc3ccccc23)cc1	?	?	-8.4%	-7.2%	-11.5%
O=C(O)CNC(=O)c1ccccc1O	nt	nt	2.6%[10 µM]	nt	nt
CCOC(=O)[C@]1(CC(=O)O)CCCC1=O	nt	nt	8.4%[10 µM]	nt	nt
COc1cc(/C=C2\SC(=S)N(NS(=O)(=O)c3ccccc3)C2=O)ccc1O	-4.8%	4.7%	18.8%[10 µM]	14.1µM*	21.7%[9.22 µM]
COc1ccc2oc(=O)c(/C(C)=N/Nc3ccccc3)cc2c1	?	-11.4%	-24.4%	17.8µM*	-15.7%
CC1CCN(C2=C(NS(=O)(=O)c3ccccc3)C(=O)c3ccccc3C2=O)CC1	11.2µM*[quencher]	?	7.0%[10 µM]	12.6µM*	5.8%[9.22 µM]
Cc1nc2ccccc2nc1-c1ccc(N=[N+]([O-])c2ccc(-c3nc4ccccc4nc3C)cc2)cc1	nt	nt	3.2%[10 µM]	nt	nt
COC(=O)CCc1sc(Nc2ccccc2)nc1-c1ccc(OC)cc1	15.8µM*[quencher]	12.8%	1.1%[10 µM]	?	-7.6%
O=C(Cn1c(=O)n(Cc2ccc(Cl)cc2)c(=O)c2cccnc21)Nc1ccccc1C(F)(F)F	3.1%	-16.9%	nt	6.1%	nt
CC1(C)Nc2ccc(O)cc2-c2c1ssc2=S	?	?	27.6%[10 µM]	11.2µM*	-11.4%
Cc1ccc(N=Cc2cc(Br)cc(Cl)c2O)cc1	-10.6%	?	-12.6%	17.8µM*	-2.9%
SMILES	Tau fluor counter	Tau fibril FP	HTT cytoprotect	Tau ThT inhib	HttQ103 aggreg
Cc1ccc(Cl)cc1NS(=O)(=O)c1c(C)[nH]c(=O)[nH]c1=O	-7.5%	-4.8%	-2.5%[10 µM]	-9.3%	-7.6%
CC(=O)c1cccc(Nc2cc(C)nc3nc(-c4ccccc4C)nn23)c1	0.8%	0.0%	nt	-5.9%	nt
CCN(CC)CCCNC(=O)c1ccc2c(c1)N(Cc1c(F)cccc1Cl)C(=O)c1ccccc1S2	-25.6%	-4.5%	nt	-14.7%	nt
COc1ccc2nc(/N=C\N(C)C)sc2c1	2.6%	2.5%	-49.6%	-12.2%	-18.5%
COc1cccc(-c2nc3c(C#N)c[nH]n3c2NC2CCCCC2)c1	6.1%	-1.0%	nt	5.9%	nt
O=C(COC(=O)c1ccc([N+](=O)[O-])o1)c1ccccc1	7.8%	-2.2%	nt	0.8%	25.7%
COC(=O)C1=C(C)NC(=O)/C1=C\c1cc(C)n(-c2cccc(C)c2)c1C	?	3.2%	22.1%	25.1µM*	13.7%
Cn1nc(-c2ccc(Cl)cc2)cc1NC(=O)Nc1ccccc1	?	?	-15.5%[10 µM]	13.6%	-20.7%[9.22 µM]
Cc1ccc(C)c(C2NC(=O)c3ccccc3N2)c1 (stereo unspecified)	-2.5%	-2.4%	-32.8%[10 µM]	-5.3%	3.6%[9.22 µM]
COC(=O)C1=C(C)N(Cc2ccco2)C(=O)/C1=C\c1ccc([N+](=O)[O-])cc1	?	?	-1.3%[10 µM]	12.6µM*	?
CSc1nncc(/C(C)=N\Nc2ccccc2C)n1	-15.6%	-19.7%	-3.0%	0.891µM*	-9.7%
COc1ccnc(CS(=O)c2nc3ccc(OC(F)F)cc3[nH]2)c1OC (stereo unspecified)	-29.8%	?	-51.2%	25.1µM*	4.8%
CCCCc1ccc(Nc2nc(CCC)cc(=O)[nH]2)cc1	?	?	20.2%[1.9 µM]	-0.1%	35.5µM*
C/C(=N\Nc1nc2ccccc2[nH]1)c1ccc2c(c1)OCCO2	?	1.9%	-116.1%	14.1µM*	-1.8%
COc1ccccc1/C=C/C(=O)Nc1ccc(N2CCOCC2)cc1	?	6.0%	-45.8%	2.51µM*	16.2%
Cc1ccc(SCc2[nH]nc3c2C(c2ccc(C)o2)C(C#N)=C(N)O3)cc1 (stereo unspecified)	?	?	-10.8%	14.1µM*	-4.1%
N#C/C(=C/c1ccc(N2CCOCC2)o1)c1ccc(Cl)cc1	?	?	?	15.8µM*	?
CC(C)c1noc2ncc(C(=O)c3cc(Cl)cc(Cl)c3O)cc12	-7.4%	14.4%	-16.7%	?	11.2µM*
Cc1ccc(-n2ncc3c(NCc4ccco4)ncnc32)cc1C	?	-14.4%	-61.7%	-11.3%	0.005µM*
COc1ccc(Cl)cc1C(=O)Nc1ccc2nc(Nc3cccc(Cl)c3)cc(C)c2c1	15.8µM*[quencher]	14.5%	nt	?	nt
O=C(NCc1ccccc1Cl)c1cc(-c2ccccc2)n[nH]1	-25.1%	-10.7%	nt	10.2%	nt
CCCCCn1c(=O)[nH]c2cc(C(=O)N3CCN(Cc4ccc5c(c4)OCO5)CC3)ccc2c1=O	-9.5%	-2.5%	-14.1%	-9.7%	8.91µM*
O=C(Oc1ccc(F)cc1C(=O)/C=C/c1cccs1)c1cccc([N+](=O)[O-])c1	?	9.6%	-11.4%	14.1µM*	-5.3%
Cc1ccc(-c2csc(N3CCC(NS(=O)(=O)c4ccc5c(c4)OCCO5)CC3)n2)cc1	?	12.8%	?	-18.9%	6.31µM*
Cc1nc2ccccc2c(=O)n1/N=C/c1ccc(O)cc1O	-1.1%	4.5%	-120.5%	-7.3%	9.0%[9.22 µM]
